# Hits are enriched below; roughly 19% of the tested compounds scored in any of these assays.
# RORgamma inh: ROR gamma (mouse) transcription inhibition; AID 2551; Drosophila S2 Gal4-RORgamma UAS-luciferase reporter, 20 h; Potency, µM (highest dose often 53.6 µM), inactives show at the highest dose activity change, negative = inhibition, usual class: inhibitors; 310,000 compounds, 5.4% hits; note: nearly all actives have a fitted effect of over 60% in size
#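 Read-out: Photinus luciferase luminescence; inhibitors lower reporter signal. Insect Schneider cells with Gal4-ROR gamma fusion under metallothionein promoter, UAS reporter; 700 uM final copper sulfate induction, 20 hr, ambient temperature.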
# TDP1 inh: TDP1 (human) enzyme inhibition. recombinant TDP1, AlphaScreen DNA substrate cleavage. Potency, µM (titrated, usually from 130 µM), for inactives: at the top dose activity change, negative = inhibition, usual class: inhibitors. 350,000 compounds, 0.28% hits. Q9NUW8. AID 485290; note: nearly all actives have a fitted effect of over 40% in size
# Target sequence (Q9NUW8 whole entry, looked up): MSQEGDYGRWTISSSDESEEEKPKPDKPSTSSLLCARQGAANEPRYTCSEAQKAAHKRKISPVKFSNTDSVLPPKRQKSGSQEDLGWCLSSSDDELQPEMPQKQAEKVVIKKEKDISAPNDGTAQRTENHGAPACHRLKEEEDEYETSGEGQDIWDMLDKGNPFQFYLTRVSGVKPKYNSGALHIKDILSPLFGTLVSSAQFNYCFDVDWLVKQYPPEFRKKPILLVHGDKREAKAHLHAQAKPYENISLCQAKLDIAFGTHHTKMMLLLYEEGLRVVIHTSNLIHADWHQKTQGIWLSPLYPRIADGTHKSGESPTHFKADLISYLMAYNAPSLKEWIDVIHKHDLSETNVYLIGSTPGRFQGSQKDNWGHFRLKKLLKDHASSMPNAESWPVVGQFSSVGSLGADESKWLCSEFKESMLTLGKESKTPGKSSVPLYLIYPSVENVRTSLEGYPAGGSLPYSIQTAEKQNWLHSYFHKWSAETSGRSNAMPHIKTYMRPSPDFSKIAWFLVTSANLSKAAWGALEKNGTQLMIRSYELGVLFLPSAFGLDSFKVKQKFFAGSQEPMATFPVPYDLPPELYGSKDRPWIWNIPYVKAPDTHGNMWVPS
#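 Enzyme-compound mixtures sat 15 min at room temperature, followed by a 5 min reaction with 15 nM final substrate and 10 min with AlphaScreen beads. Recombinant human Tdp1 was used at 1 nM final.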
# TDP1 cell noCPT: qHTS for Inhibitors of human tyrosyl-DNA phosphodiesterase 1 (TDP1): qHTS in cells in absence of CPT; AID 686978, 2013; 420,000 compounds, 15% hits; Potency, µM (top dose mostly 46.2 µM), inactives show top-dose activity change, negative = growth inhibition, most hits filed as inhibitors; DT40 Tdp1-/- hTDP1 cells, no CPT, ATP luminescence, 48 h; note: nearly all actives have a fitted effect of over 55% in size
#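 Stably hTDP1-transfected Tdp1-null chicken DT40 cells were treated with library compounds minus camptothecin and grown for at least 48 hr at 37 °C, after which cellular ATP was quantified by luminescence.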
# TDP1 cell CPT: growth inhibition of DT40 Tdp1-/-;hTDP1 cells with camptothecin (screen for TDP1 inhibitors); 420,000 compounds, 12% hits; AID 686979; chicken DT40 Tdp1-/-;hTDP1 cells + 20 nM CPT, ATP luminescence, 48 h; Potency, µM (highest dose often 46.2 µM), for the others: at the highest dose activity change, negative = growth inhibition, most hits filed as inhibitors; note: nearly all actives have a fitted effect of over 55% in size
#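 Chicken DT40 Tdp1-/- cells complemented with human TDP1, 400 cells/well, exposed to compounds plus 20 nM camptothecin for at least 48 h at 37 C; viability read as ATP content by CellTiter-Glo luminescence.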
# VP16 counter: inhibits Gal4-VP16 luciferase reporter, ROR gamma counter-screen. Drosophila S2 Gal4-VP16 UAS-luciferase, luminescence, 20 h. Potency, µM (series often up to 53.6 µM), inactives show top-dose activity, negative = inhibition, most hits filed as inhibitors. 310,000 compounds, 3.5% hits;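 note: Gal4-VP16 expression switched on by copper sulfate through the metallothionein promoter; nearly all actives have a fitted effect of over 50% in size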
# An asterisk follows results filed as active; ? = inconclusive; . = no result given; [ ] = dose if it differs, or a comment. Calls come from the whole dose curve; as a rule, active = well fitted curve in the direction sought with a large enough effect; inconclusive = small, poorly fitted or top-dose-only effect, or another doubt; inactive = no such curve, though single readings can be large; an effect the other way counts as inactive or inconclusive. % is set by controls: 0 for no effect and ±100 for the full control effect; potency is the fitted concentration of half-maximal effect.
SMILES,RORgamma inh,TDP1 inh,TDP1 cell noCPT,TDP1 cell CPT,VP16 counter
CCCCN(C)C(=O)c1sc(=O)n(Cc2ccccc2C#N)c1C,.,.,?,13µM*,.
Cc1cc(C)cc(-n2c(SCC(=O)N3CCCCCC3)nc3c([nH]c4ccccc43)c2=O)c1,.,4.4%,5.5%,0.7%,.
Cc1nn(Cc2c(Cl)cccc2Cl)c(C)c1NC(=O)CCCn1nc(C)c([N+](=O)[O-])c1C,9.7%[10 µM],1.1%,-28.3%,2.8%,-12.7%
COc1ccc(C2C(C(=O)Nc3ccccc3)=C(C)Nc3nc(-c4ccccc4)nn32)cc1OC (stereo not given),.,0.0%,-19.0%,-29.0%,.
C#CCOCCOCCOCCNc1nc(N2CCN(C(=O)[C@H](CCC(=O)O)n3cc(C(N)Cc4ccc(O)cc4)nn3)CC2)nc(N2CCN(C(=O)[C@H](CCC(=O)O)n3cc(C(N)[C@H](C)CC)nn3)CC2)n1 (stereo not given in full),0.1%,0.0%,1.3%,-3.7%,-7.3%
C=CC[C@@H]1C=C[C@H](O/N=C(\C)CCN2CCCCc3nc(C)c(C)cc32)[C@H](CO)O1,-15.7%[10 µM],4.8%[21 µM],.,.,7.6%[10 µM]
CSc1nc2ccc(NS(=O)(=O)c3ccc4c(c3)OCCO4)cc2s1,?,1.9%,23.1µM*,?,-16.2%
COc1ccc(C(=O)NCCNc2ccccc2[N+](=O)[O-])cc1,-30.9%,9.6%,-22.3%,?,-26.6%
CCOC(=O)c1cnc(-n2nc(C)cc2C)nc1Nc1cccc(C(=O)O)c1,-3.3%[10 µM],6.0%,-22.0%,-9.7%,5.2%
CCOc1cc(C(=O)N2CCC(CC3CC(c4cccc(Br)c4)=NO3)(C(=O)NCC3CCCCC3)CC2)cc(OCC)c1OCC (stereo not given),21.4%,.,20.6µM*,?,-8.7%
Cc1ccc(C)c(NS(=O)(=O)c2ccc(-c3ccc(=O)[nH]n3)o2)c1,15.9%,6.1%,2.7%,-4.0%,-2.5%
CC(C(=O)NCc1cccs1)N1C(=O)c2ccccc2C1=O (stereo not given),-5.8%,4.8%,-23.9%,-1.2%,7.2%
COc1cc(=O)n2c(c1C(=O)N(C)Cc1nonc1C)CCN(C(=O)c1cc(C)cc(C)c1)CC2,.,.,-1.4%,8.5%,.
O=C(CSC1=Nc2ccccc2C2CC=NN12)Nc1ccc(F)cc1Cl (stereo not given),-28.3%,0.0%,?,?,14.7%
CC(=O)Nc1ccc(NS(=O)(=O)c2ccccc2)cc1,-0.8%,0.0%,3.0%,-6.6%,-0.9%
O=C(Nc1nnc(-c2ccccc2)o1)C1CCCCC1,3.55µM*,3.3%,?,?,7.94µM*
CCCOc1ccc(C(=O)Nc2nc(C)c(Cc3ccc4c(c3)OCO4)s2)cc1,?,8.2%,7.31µM*,?,?
CCOc1ccccc1NC(=O)N1CCN(Cc2nc3ccc(C)cc3o2)CC1,.,-1.2%,-22.0%,-22.0%,.
O=C(NC1CC1)C1=C[C@H](c2ccc(Br)cc2)C[C@H](OCc2ccc(CO)cc2)O1,22.4%,0.0%,14.6µM*,23.1µM*,9.5%
COc1ccc(NC(=O)CCCn2nc(C)c3c(C)n(-c4ccccc4)nc3c2=O)cc1OC,-17.0%,-0.4%,27.4%,-1.3%,-4.3%
CN(C)C(=O)/C(=C\c1ccc(-c2cccc([N+](=O)[O-])c2)o1)NC(=O)c1ccccc1,20.1%,10.8%,16.4µM*,14.6µM*,-8.9%
COc1ccc(/C=C2\N=C(C(C)(C)C)OC2=O)c(OC)c1,-33.7%,2.8%,8.2µM*,7.31µM*,-5.3%
CC(C)c1ccc(NC(=S)NCc2ccc3c(c2)OCO3)cc1,12.6µM*,4.9%,?,-28.5%,?
COc1ccc(CCNC(=O)c2coc(=O)c(Br)c2)cc1,-30.1%,.,1.3µM*,0.651µM*,0.6%
Cc1ccc(NC(=O)C(=S)NCc2ccco2)cc1,1.1%,3.2%,-26.9%,3.7%,11.0%
SMILES,RORgamma inh,TDP1 inh,TDP1 cell noCPT,TDP1 cell CPT,VP16 counter
O=c1c2ccccc2nc2n1C(CSCc1ccc(Cl)cc1)CS2 (stereo not given),?,-2.6%,16.4µM*,10.3µM*,0.9%[0.365 µM]
CCCn1c(O)c(N=NC(=O)c2cccnc2)c2cc(Br)ccc21,-0.8%,3.8%,?,16.4µM*,-1.8%
CCCN1CCC(=O)N([C@H](CSc2ccc(Br)cc2)c2ccccc2)CC1,-18.0%,-3.5%,16.4µM*,?,-1.4%
O=C(Nc1cccnc1Cl)c1cnn2c1NC(=C1CC1)C=C2C(F)F,.,.,8.91µM*,?,.
CCOC(=O)CNC(=S)n1ncnc1N,?,-3.8%,?,16.4µM*,-10.4%
O=C(CCCOC(=O)c1ccc(O)cc1O)c1ccc(F)cc1,.,-10.4%[0.505 µM],?,-27.6%,.
CCN1CCN(c2ccc(S(=O)(=O)N3CCOCC3)cc2NC(=O)/C=C/c2ccc(OC)cc2OC)CC1,.,0.6%,?,25.9µM*,.
C[C@@H]1CN([C@@H](C)CO)C(=O)CCCn2nncc2CO[C@H]1CN(C)C(=O)C1CCCCC1,.,.,-18.1%,0.4%,.
COc1ccccc1CNC(=O)COCc1cc(-c2ccc3c(c2)OCO3)on1,.,5.0%,?,?,.
C#CCOCCOCCOCCNc1nc(N2CCN(C(=O)CCCCCCCCCCNC(=O)[C@H](CO)n3cc(CCCSC)nn3)CC2)nc(N2CCN(C(=O)CCCCCCCCCCNC(=O)[C@H](CCCCN)n3cc(CCO)nn3)CC2)n1,.,8.5%,?,?,.
CC1CCCCC1NC(=O)CCS(=O)(=O)c1cc2c(cc1Cl)NC(=O)CO2 (stereo not given),6.2%,3.2%,1.2%,-2.6%,2.3%
c1cncc(-c2nc3ccccn3c2Nc2ccc3c(c2)OCCO3)c1,40.7%,10.5%,11.6µM*,?,17.2%
Cc1oc2ccc(O)c(CN3CCN(C)CC3)c2c1C(=O)Nc1cccc(Cl)c1C,.,7.4%,18.4µM*,8.2µM*,.
CC(C)COc1ccc(C/C(N)=N/n2cnnc2)cc1,?,-5.1%,5.8µM*,5.17µM*,?
COc1cccc(C(=O)CC(C(=O)O)c2ccc(F)cc2)c1 (stereo not given),-18.8%,4.9%,-15.4%,-7.8%,-0.2%
Cc1ccc(C(=O)Cn2nnc3ccccc32)cc1[N+](=O)[O-],27.8%,2.4%,-6.6%,-0.2%,-9.6%
CSc1ccccc1C(=O)NCCOc1ccccc1C,?,-2.7%,?,?,5.4%
CC(C)(C)n1cnc2cc(NCc3cccs3)ccc21,11.2µM*,7.9%,-17.2%,?,5.1%[10 µM]
CCN(CC)c1ccc(NC(=O)c2cnn3c(C(F)F)cc(-c4ccccc4)nc23)cc1,.,-1.1%,13µM*,?,.
Cc1cc(N2CCCCC2)nc(-c2ccc(Br)cc2)n1,-27.9%,-4.8%,?,?,-3.5%
Cn1nnc(NC(=O)c2cccc(F)c2)n1,-7.3%,-2.1%,-7.1%,-8.2%,-4.6%
CCCN1CCN(CCCNC(=O)c2ccc3c(c2)sc2nc(-c4ccc(OCC)cc4)cn23)CC1,.,-2.0%,2.91µM*,1.84µM*,.
CC(C)NCC(=O)C12CC3CC(CC(C3)C1)C2,8.0%,7.0%,-3.7%,-3.6%,3.4%
Cc1nn(CC(=O)NCCN2CCOCC2)c(=O)c2cc3sccc3n12,-13.8%,-2.5%,-4.2%,11.1%,2.3%
COc1cc([C@@H]2c3cc4c(cc3C(O[C@@H]3O[C@@H]5COC(c6cccs6)O[C@H]5[C@H](O)[C@H]3O)C3COC(=O)[C@@H]32)OCO4)cc(OC)c1O (stereo not given in full),.,.,0.013µM*,0.0116µM*,.
Cc1cccc2sc(N(Cc3cccnc3)C(=O)COc3ccccc3)nc12,.,7.8%,-13.3%,-24.6%,.
O=C(Oc1ccc(N(C(=O)c2ccncc2)S(=O)(=O)c2ccc(F)cc2)cc1)c1ccncc1,21.5%,3.4%,?,-25.9%,0.2%
CC(C)(C)c1ccccc1NC(=S)NC1CCCCC1,1.78µM*,8.0%,18.4µM*,?,6.31µM*
